Eleven molecules from PubChem BioAssay (NCATS) can be followed below.

Records with an inconclusive call do not appear. The source made the active and inactive calls. Calls follow the shape of the full dose curve.

The assay in a line: Primary qHTS for inhibitors of MERS-S pseudo-typed particle cell entry (AID 1479149). Also: nearly all actives have a fitted effect of over 60% in size. Particulars: MERS-S pseudotyped particle entry, luciferase; series mostly up to 57.1 µM. In general terms: qHTS replaces the single test concentration by a dilution series.
Turning to `CC1CCC(C(C)C)C(OC(=O)c2ccccc2N)C1` (stereo unspecified), the outcome was inactive.
`NCC(O)c1cccc(O)c1` (stereo unspecified): the outcome was inactive.
With `CN1[C@H]2CC[C@@H]1[C@@H](C(=O)O)[C@@H](OC(=O)c1ccccc1)C2` the entry was “inactive [at 114 µM]”; with `O=C(O)C(Cl)(Cl)Cl`, “inactive”; with `CC(=O)O[C@H]1CC[C@H]2[C@@H]3CCC4=CC(=O)CCC4=C3C=C[C@]12C`, “inactive”.
To `O=C(C[C@@H]1NCCC[C@H]1O)Cn1cnc2cc(Br)c(Cl)cc2c1=O` belongs “inactive”; to `CC(C)CCON=O`, “inactive”.
As to `Cn1sc(Cl)cc1=O`, the result was inactive.
To `COc1cc2c(cc1OC)[C@@]13CCN4CC5=CCO[C@H]6CC(=O)N2[C@H]1[C@H]6[C@H]5C[C@H]43` belongs “inactive”; to `C=CC[C@]1(O)CC[C@H]2[C@@H]3CCC4=CCCC[C@@H]4[C@H]3CC[C@@]21C`, “inactive”; to `c1ccc2sc(SNC3CCCCC3)nc2c1`, “inactive [at 114 µM]”.
